Screens (PubChem BioAssay)
Shown are actives, neighbours in structure and some others; about 6.2% of the full set was active somewhere.
Marburg entry inh – qHTS for inhibitors of binding or entry into cells for Marburg Virus; Marburg virus pseudotyped entry inhibition, cell reporter; Potency, µM (doses to about 37.8 µM), actives largely listed as inhibitors; 1.8% of 300,000 active; AID 540276, 2011; calls by dose curve; tested in HEK293 cells
HCMV antiviral – qHTS Assay for inhibitors of the human cytomegalovirus (HCMV) | AID 1259415, 2018 | HFF cells, HCMV-luciferase reporter, 72 h; active compounds read low | 4.5% of 410,000 active | activity change, negative = inhibition, % at 57.5 µM; in the data active = activity change below about -60%; inconclusive = no clear call, values can overlap the other calls; inactive = above about -39%
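Human foreskin fibroblasts infected with luciferase-reporter HCMV at MOI 1 PFU/cell, compounds at two doses. Luciferase measured 72 h post infection; normalized to buffer-only basal and Salinomycin (10uM) controls.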
LASV entry inh – qHTS for Inhibitors of binding or entry into cells for Lassa Virus; Lassa virus pseudotype entry inhibition, cell reporter; Potency, µM (doses to about 37.9 µM), actives largely listed as inhibitors; 1.2% of 300,000 active; AID 540256, 2011; calls by dose curve; tested in HEK293 cells; also: nearly all actives have a fitted effect of over 50% in size
FMDV antiviral – High Throughput Screening for Foot and Mouth Disease Virus Antivirals; FMDV antiviral cell-based qHTS; Potency, µM (top dose mostly 57.9 µM), actives largely listed as inhibitors; 1.2% of 410,000 active; AID 1159524, 2015; calls by dose curve; tested in HEK293T cells; also: read-out not given here; nearly all actives have a fitted effect of over 45% in size
Hits are given with their value; – = inactive; ? = inconclusive; · = no result given; + = active, no number.

SMILES	Marburg entry inh	HCMV antiviral	LASV entry inh	FMDV antiviral
Cc1ccc(-c2nnc(Nc3ccc(O)cc3)c3ccccc23)cc1S(=O)(=O)N1CCN(C)CC1	–	-66	–	–
CCOc1ccc(N2C(=O)/C(=C/c3ccco3)N(C)C2=S)cc1	–	–	–	–
N#Cc1c(C(F)(F)F)cc(=O)[nH]c1SCC(=O)O	·	–	·	–
CC(=O)Nc1ccc(S(=O)(=O)Nc2ccc(Cc3ccncc3)cc2)cc1	?	?	?	–
Cc1ccc(S(=O)(=O)CC(=O)Nc2ccc(S(=O)(=O)Nc3ccccn3)cc2)cc1	·	–	·	–
O=C1OCCC1Sc1nnc(-c2ccc(Cl)cc2Cl)o1 (stereo not given)	5µM	–	?	?
Cc1ccc(C2(C)NC(=O)N(CC(=O)Nc3cc(C)on3)C2=O)cc1 (stereo not given)	–	–	–	–
O=C(Nc1ccc(S(=O)(=O)Nc2cnc3ccccc3n2)cc1)c1ccc(F)cc1	–	–	–	–
CC(C)C[C@H]1CNC(=S)N1CC1CCCN1C[C@H](CC(C)C)N1C[C@H](Cc2ccc(O)cc2)N(CC2CCCCCC2)C1=S (stereo not given in full)	·	-101.7	·	?
Cc1ccc([N+](=O)[O-])cc1NC(=O)Cc1ccc(F)cc1	–	–	–	–
COc1cc(OC)c2cc(C(=O)N/N=C/c3cccc(OC)c3O)[nH]c2c1	4.5µM	-104	?	–
COc1cc(C(=O)NCCCc2nc3ccccc3n2Cc2cc(C)ccc2C)cc(OC)c1OC	?	–	–	–
O=C(CCn1c(=S)oc2ccccc21)Nc1ccc2c(c1)OCCO2	–	–	–	–
COc1cnc(-c2ccccn2)nc1Oc1ccc(Cl)c2ccccc12	?	-100	?	3.2µM
Cc1nnc2n1N=CC=C(c1ccccc1)S2	?	-99	?	?
CCCn1nnc(NC(=O)/C=C/c2ccco2)n1	–	–	–	–
Cc1ccc(/C=N/n2c(COc3ccccc3)n[nH]c2=S)cc1	·	–	·	–
CCCn1nnnc1NCc1ccc(Cl)cc1Cl	–	–	–	–
Fc1ccc(CN2CCc3nc(N4CCN(c5ccccc5F)CC4)ncc3C2)c(F)c1	·	–	–	?
COc1ccc(Cl)cc1NC(=O)COC(=O)c1cc(C)oc1C	·	–	·	–
COc1ccc(-c2noc(CSc3nc4ccccc4[nH]3)n2)cc1OC	–	-60	–	?
CCOC(=O)[C@]12Cc3cc4ccccc4cc3[C@H]1N(Cc1ccccc1)C(=O)c1cc(OC)ccc12	·	-91	·	7.9µM
O=C(/C=C/c1ccc(Cl)cc1)NCc1ccco1	?	-64	6.5µM	–
Cc1ccc(NC(=O)COC(=O)C2=COCCO2)c([N+](=O)[O-])c1	–	–	–	–
O=C(CSc1nc2c([nH]c3ccccc32)c(=O)n1-c1ccccc1F)Nc1ccccc1C(F)(F)F	·	-89	?	–
SMILES	Marburg entry inh	HCMV antiviral	LASV entry inh	FMDV antiviral
O=C(O)CSc1ncnc2sc3c(c12)CCCC3	–	–	–	–
CN(Cc1ccccn1)C(=O)C1CCC(=O)N(Cc2cccc(F)c2)C1 (stereo not given)	·	–	·	–
CN(C(=O)Cn1nnc(-c2cccc(C(F)(F)F)c2)n1)C1CCCCC1	–	–	–	–
COC(=O)c1c(NC(C)=O)sc(C(=O)Nc2ccccc2C)c1C	–	–	–	–
CCc1nn(CC(=O)NCCCN2CCOCC2)c(=O)c2cc3sccc3n12	·	–	·	–
O=C(Nc1ccc(-c2nc3cccnc3s2)cc1)c1ccc(Br)o1	·	-91	·	–
O=C(NCCCN1CCOCC1)c1ccc2c(c1)N(Cc1ccccc1)C(=O)c1ccccc1S2	·	–	–	–
Cc1cc(-c2nn(-c3ccccc3F)cc2CN2CCN(c3ccncc3)CC2)c(C)s1	6.3µM	–	?	–
CCOC(=O)c1c(NC(=O)COC(=O)c2nccnc2N)sc2c1CCC2	·	–	·	–
Cc1ccccc1CNC(=O)Cn1cc2c(n1)-c1c(oc(C(=O)N3CCCC3)c1C)CC2	·	–	?	–
CCN(CC)CCCNC(=O)c1ccc(N2CCCCC2)c(NS(=O)(=O)c2ccc(C)cc2)c1	15µM	–	–	–
COc1ccc2oc(C(=O)Nc3nnc(C)s3)c(C)c2c1	?	–	7.08µM	?
Cc1cccc(N2CCN(Cc3ccc(Br)o3)CC2)c1C	·	–	·	–
CCCCOc1ccc(CN=C(N)N)cc1Cl	·	–	·	?
c1ccc(Nc2nc(-c3cccnc3)nc3ccccc23)cc1	·	·	·	–
CC(OC(=O)C1CCN(S(=O)(=O)c2ccc(Cl)cc2)CC1)C(=O)NC1CCCCC1C (stereo not given)	–	–	–	–
O=c1c2ccc(Cl)cc2nc2n1CC/C2=C\c1cccc(O)c1	–	–	–	–
O=c1c(-c2nc3ccccc3s2)cccn1Cc1ccc(Cl)c(Cl)c1	–	-63	–	–
CCc1nc(N2CCN(C(=S)NCCCOC)CC2)c2c3c(sc2n1)CCCC3	·	-64	·	?
CN(C)S(=O)(=O)c1ccc(NC(=S)NC(=O)C2CCC2)cc1	·	–	·	–
CSc1ncc(Cl)c(C(=O)Nc2cccnc2)n1	·	–	·	–
COc1ccc(C(=O)Nn2c(SCC(=O)NC3CCCCC3)nc3ccccc3c2=O)cc1	?	–	?	13µM
O=C(N/N=C1\CC(c2ccccc2)Oc2ccccc21)c1cccnc1 (stereo not given)	–	-83.1	?	–
Cc1cccc(Oc2sc(C(=O)c3ccccc3)c(N)c2C#N)c1	?	–	1.6µM	?
CCOc1ccccc1N(CC(=O)Nc1ccccc1F)S(=O)(=O)c1ccccc1	·	-104.4	·	–
CCOC(=O)C1=C(CN2CCSCC2)NC(=O)NC1c1cc(C)ccc1C (stereo not given)	–	–	–	·
COc1cc(/C=C/C(=O)OCC(=O)N2CCCc3ccccc32)ccc1OCC#N	·	–	·	–
